# Active and inactive are the calls of the source. Rule for the calls: active = hit-call score of the fitted dose curve at least 0.9, where 1 is the maximum; inactive = score below 0.9.
# What was measured:
# [1] = ATG_GLI_CIS: Attagene CIS-FACTORIAL HepG2 Assay for human Zinc Finger Protein GLI1 (AID 2282945); conditions: HepG2, Attagene cis-factorial reporter mRNA, GLI element; actives raise or lower the signal
# Outline: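 Bidirectional curve fits relative to DMSO, using reporter mRNA levels from RT-PCR plus capillary electrophoresis. Cells were HepG2 transiently carrying cis-regulated reporter constructs, harvested 24 h after dosing.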
# [2] = target: Bile acid receptor (Homo sapiens) (UniProt Q96RI1); test: ATG_IR1_CIS: Attagene CIS-FACTORIAL HepG2 Assay for human Nuclear Receptor Subfamily 1 Group H Member 4 (NR1H4), IR1 submotif (AID 2282946); conditions: IR1 reporter transcription, actives raise or lower the signal
# Outline: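 HepG2 cells transiently transfected with multiplexed cis-element reporter units read endogenous transcription factor activity. After 24 h compound exposure, reporter mRNA was quantified by RT-PCR, fluorescent labelling, HpaI digestion and capillary electrophoresis; bidirectional fitting versus DMSO baseline.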
# [3] = ATG_GRE_CIS: Attagene CIS-FACTORIAL HepG2 Assay for human Glucocorticoid Response Elements (GRE) (AID 2282947); conditions: HepG2 GRE cis-reporter, Attagene multiplex mRNA; actives raise or lower the signal
# Outline: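 Reporter transcripts read by RT-PCR with capillary electrophoresis fluorescence after a 24 h chemical exposure of HepG2 cells transiently transfected with multiple cis-element reporter units. Gain or loss fitted against DMSO.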
# [4] = ATG_ISRE_CIS: Attagene CIS-FACTORIAL HepG2 Assay for human Interferon Regulatory Factor 1 (IRF1) binding to an Interferon-Stimulated Response Element (ISRE) (AID 2282948); conditions: HepG2 ISRE cis-reporter (Attagene), mRNA transcription readout; actives raise or lower the signal
# Outline: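 Signal reflects induction or loss of ISRE-linked reporter mRNA in transiently transfected HepG2 cells after a 24 h treatment, detected by fluorescent RT-PCR fragments on capillary electrophoresis and normalised to DMSO.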
# [5] = ATG_M_32_CIS: Attagene CIS-FACTORIAL HepG2 Assay for M32 Transcription Factor (Internal Marker) (AID 2282949); conditions: HepG2 Attagene cis-factorial M32 reporter, mRNA; actives raise or lower the signal;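 note: background control marker of the multiplexed CIS panel rather than a real target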
# Outline: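 HepG2 human liver cells transiently transfected with cis-promoter-driven multiple reporter transcription units, dosed 24 h. Reporter mRNA quantified by RT-PCR, FAM-labelled primer extension, HpaI digest and capillary electrophoresis; bidirectional fit versus DMSO baseline.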
# [6] = ATG_M_06_CIS: Attagene CIS-FACTORIAL HepG2 Assay for M06 Transcription Factor (Internal Marker) (AID 2282950); conditions: HepG2 Attagene CIS-FACTORIAL M06 internal marker reporter; actives raise or lower the signal
# Outline: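 Internal background marker within multiplexed cis-reporter HepG2 system. Cells transiently transfected, dosed 24 h; reporter mRNA measured by RT-PCR, HpaI digestion and capillary electrophoresis. Bidirectional fit relative to DMSO.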
# [7] = target: Hepatocyte nuclear factor 6 (Homo sapiens) (UniProt Q9UBC0); test: ATG_HNF6_CIS: Attagene CIS-FACTORIAL HepG2 Assay for human Hepatocyte Nuclear Factor 6 (HNF6) (AID 2282952); conditions: HepG2 Attagene cis-factorial HNF6 reporter transcription; actives raise or lower the signal
# Outline: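 Twenty-four-hour chemical treatment of reporter-transfected HepG2 cells precedes RNA isolation, DNase-treated reverse transcription and PCR of reporter sequences. Labelled fragments are sized by capillary electrophoresis and fitted bidirectionally versus DMSO.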
# [8] = target: Heat shock factor protein 1 (Homo sapiens) (UniProt Q00613); test: ATG_HSE_CIS: Attagene CIS-FACTORIAL HepG2 Assay for human Heat Shock Transcription Factor 1 (HSE) (AID 2282953); conditions: HepG2 HSE cis-reporter, Attagene RNA transcription; actives raise or lower the signal
# Outline: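 HepG2 cells transfected with cis-promoter reporter units sensing endogenous transcription factor activity; reporter mRNA quantified 24 h post-dose by RT-PCR and capillary electrophoresis of 6-FAM-labelled products. Bidirectional fitting against DMSO.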
# [9] = ATG_MRE_CIS: Attagene CIS-FACTORIAL HepG2 Assay for human Metal Responsive Element (MRE) (AID 2282954); conditions: HepG2 MRE cis-reporter transcription, Attagene multiplex; actives raise or lower the signal
# Outline: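 Endogenous MRE-dependent transcription read as reporter mRNA in transiently transfected human HepG2 cells at 24 h. RNA reverse-transcribed, PCR-amplified, labelled and resolved by capillary electrophoresis; gain or loss relative to DMSO.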
# [10] = target: Paired box protein Pax-6 (Homo sapiens) (UniProt P26367); test: ATG_Pax6_CIS: Attagene CIS-FACTORIAL HepG2 Assay for human Paired Box 6 (PAX6) (AID 2282956); conditions: HepG2 CIS-FACTORIAL PAX6 reporter transcription, RNA readout; actives raise or lower the signal
# Outline: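 Values derive from bidirectional curve fitting of reporter mRNA signal relative to DMSO. HepG2 cells bearing transfected cis-regulated MRTUs were exposed for 24 h; transcripts were read by RT-PCR and capillary electrophoresis.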
# [11] = ATG_PXRE_CIS: Attagene CIS-FACTORIAL HepG2 Assay for human Pregnane X Receptor Element (PXRE) (AID 2282957); conditions: HepG2 Attagene CIS-FACTORIAL PXRE reporter, mRNA; actives raise or lower the signal
# Outline: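 Bidirectional activity, baselined to DMSO, derived from reporter mRNA fluorescence (RT-PCR plus capillary electrophoresis) in HepG2 cells bearing cis-promoter reporter units, 24 h exposure.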
# [12] = ATG_PPRE_CIS: Attagene CIS-FACTORIAL HepG2 Assay for human Peroxisome Proliferator-activated Response Element (PPRE) (AID 2282958); conditions: HepG2 PPRE cis-element reporter, Attagene transcription factor profiling; actives raise or lower the signal
# Outline: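 In this cell-based multiplex, a PPRE cis element drives a reporter sequence in transiently transfected HepG2 cells. Following 24 h treatment, labeled cDNA amplicons are sized and quantified by capillary electrophoresis, with DMSO defining baseline.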
# [13] = ATG_RORE_CIS: Attagene CIS-FACTORIAL HepG2 Assay for human RAR-related Orphan Receptor Element (RORE) (AID 2282959); conditions: HepG2 Attagene cis-factorial RORE reporter, mRNA; actives raise or lower the signal
# Outline: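 Endogenous factor activity at a cis response element is read as reporter transcript levels in HepG2 cells, 24 h post-dose. Transcripts are quantified by RT-PCR with capillary electrophoresis, and data fitted in both directions against DMSO.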
# [14] = ATG_Sox_CIS: Attagene CIS-FACTORIAL HepG2 Assay for human SRY-box transcription factor (SOX) (AID 2282960); conditions: HepG2 Attagene cis-factorial SOX reporter, mRNA; actives raise or lower the signal
# Outline: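 Measures mRNA induction of a SOX1-associated reporter in HepG2 after 24 h dosing. Fluorescently labelled RT-PCR fragments are separated by capillary electrophoresis, and gain or loss relative to DMSO control is fitted.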
# [15] = target: Transcription factor Sp1 (Homo sapiens) (UniProt P08047); test: ATG_Sp1_CIS: Attagene CIS-FACTORIAL HepG2 Assay for human Specificity Protein 1 (Sp1) (AID 2282961); conditions: HepG2 Sp1 cis-reporter transcription, actives raise or lower the signal
# Outline: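 Cells: HepG2, transiently transfected with cis-regulated multiplexed reporters. Exposure: 24 h. Detection: reporter transcripts amplified, fluorescently labeled, restriction-digested and sized by capillary electrophoresis. Analysis: bidirectional fit relative to DMSO.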
# [16] = ATG_SREBP_CIS: Attagene CIS-FACTORIAL HepG2 Assay for human Sterol Regulatory Element Binding (SREBP) (AID 2282962); conditions: HepG2 Attagene cis-factorial SREBP reporter, mRNA; actives raise or lower the signal
# Outline: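 Values derive from bidirectional curve fitting with DMSO as baseline. The underlying measurement is reporter mRNA from cis-element-regulated units in transiently transfected HepG2, quantified by RT-PCR and capillary electrophoresis after 24 h exposure.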
# [17] = target: Signal transducer and activator of transcription 3 (Homo sapiens) (UniProt P40763); test: ATG_STAT3_CIS: Attagene CIS-FACTORIAL HepG2 Assay for human Signal Transducer and Activator of Transcription 3 (STAT3) (AID 2282963); conditions: HepG2, Attagene cis-factorial STAT3 reporter transcription; actives raise or lower the signal
# Outline: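 Readout is reporter transcript quantified by RT-PCR and capillary electrophoresis, with 6-FAM primer extension and HpaI digestion. Total RNA is taken 24 h after dosing transiently transfected HepG2 carrying cis-regulated reporter units. Bidirectional fit against DMSO.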
# [18] = ATG_TA_CIS: Attagene CIS-FACTORIAL HepG2 Assay for human TA Basal Promoter (AID 2282964); conditions: HepG2 Attagene CIS-factorial TA basal promoter reporter; actives raise or lower the signal
# Outline: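 HepG2 cells transiently transfected with multiple reporter units under cis promoter elements, reporting endogenous transcription factor activity; this endpoint tracks the TA basal promoter as background control. Reporter mRNA after 24 h dosing measured by RT-PCR/capillary electrophoresis; bidirectional fits versus DMSO.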
# [19] = target: Hypoxia-inducible factor 1-alpha (Homo sapiens) (UniProt Q16665); test: ATG_HIF1a_CIS: Attagene CIS-FACTORIAL HepG2 Assay for human Hypoxia Inducible Factor 1 (HIF1A) (AID 2282951); conditions: HepG2 Attagene cis-factorial HIF1a reporter transcription; actives raise or lower the signal
# Outline: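 Fluorescence intensity of capillary-separated, 6-FAM-labelled reporter amplicons gives mRNA induction in HepG2 cells carrying transfected cis-promoter reporter units; cells exposed 24 h, responses fitted up or down from DMSO.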
# [20] = ATG_PBREM_CIS: Attagene CIS-FACTORIAL HepG2 Assay for human Phenobarbital-responsive Enhancer Module (PBREM) (AID 2282955); conditions: HepG2 PBREM cis-reporter, Attagene multiplexed transcription; actives raise or lower the signal
# Outline: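 Cells were transfected with cis-element reporter units and treated for 24 h, after which RNA was extracted and reporter transcripts measured by RT-PCR and capillary electrophoresis.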
# Sequence of Transcription factor Sp1 (Homo sapiens) (P08047 whole entry, looked up): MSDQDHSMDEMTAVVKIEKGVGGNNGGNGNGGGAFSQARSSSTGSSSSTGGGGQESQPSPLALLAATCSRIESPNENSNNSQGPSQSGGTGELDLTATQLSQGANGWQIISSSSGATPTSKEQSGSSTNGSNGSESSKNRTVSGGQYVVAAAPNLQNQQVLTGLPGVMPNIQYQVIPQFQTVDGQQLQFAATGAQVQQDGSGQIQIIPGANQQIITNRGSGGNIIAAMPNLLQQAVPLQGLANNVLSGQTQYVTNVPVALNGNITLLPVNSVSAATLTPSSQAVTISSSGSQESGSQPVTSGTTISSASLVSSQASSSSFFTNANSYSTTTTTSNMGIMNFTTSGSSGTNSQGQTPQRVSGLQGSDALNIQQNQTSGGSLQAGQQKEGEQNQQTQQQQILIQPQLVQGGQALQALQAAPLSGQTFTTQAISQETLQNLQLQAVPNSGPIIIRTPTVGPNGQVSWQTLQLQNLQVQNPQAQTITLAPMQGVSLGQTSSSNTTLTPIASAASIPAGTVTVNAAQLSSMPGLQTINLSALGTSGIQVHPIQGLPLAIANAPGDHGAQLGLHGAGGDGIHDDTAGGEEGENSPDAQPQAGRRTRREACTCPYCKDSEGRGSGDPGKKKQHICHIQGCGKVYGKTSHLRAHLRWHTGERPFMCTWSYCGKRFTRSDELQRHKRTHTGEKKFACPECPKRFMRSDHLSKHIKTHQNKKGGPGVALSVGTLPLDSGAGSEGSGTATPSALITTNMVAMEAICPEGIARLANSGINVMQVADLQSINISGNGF
# Sequence of Hypoxia-inducible factor 1-alpha (Homo sapiens) (Q16665 whole entry, looked up): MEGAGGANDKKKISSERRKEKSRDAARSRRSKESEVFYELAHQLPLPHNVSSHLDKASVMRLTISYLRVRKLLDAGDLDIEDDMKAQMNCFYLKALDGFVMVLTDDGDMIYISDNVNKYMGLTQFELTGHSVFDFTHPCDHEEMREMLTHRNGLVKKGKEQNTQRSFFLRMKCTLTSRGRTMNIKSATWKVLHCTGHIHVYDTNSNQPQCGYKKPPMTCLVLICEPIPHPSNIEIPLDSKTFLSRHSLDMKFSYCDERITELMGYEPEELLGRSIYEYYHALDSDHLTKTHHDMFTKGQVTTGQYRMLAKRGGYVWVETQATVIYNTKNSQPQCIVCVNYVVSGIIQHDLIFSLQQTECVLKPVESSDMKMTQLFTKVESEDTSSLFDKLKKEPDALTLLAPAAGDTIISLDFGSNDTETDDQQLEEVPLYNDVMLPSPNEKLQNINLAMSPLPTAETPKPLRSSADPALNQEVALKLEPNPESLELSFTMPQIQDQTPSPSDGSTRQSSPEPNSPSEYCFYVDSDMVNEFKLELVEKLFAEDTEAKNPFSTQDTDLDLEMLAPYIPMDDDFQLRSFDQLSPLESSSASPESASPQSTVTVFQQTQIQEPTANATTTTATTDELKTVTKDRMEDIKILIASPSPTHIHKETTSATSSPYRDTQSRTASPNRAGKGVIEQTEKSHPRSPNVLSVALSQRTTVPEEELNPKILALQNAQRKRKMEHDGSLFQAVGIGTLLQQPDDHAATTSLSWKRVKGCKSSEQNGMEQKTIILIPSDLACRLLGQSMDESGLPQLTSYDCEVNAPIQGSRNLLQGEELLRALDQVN
# Sequence of Paired box protein Pax-6 (Homo sapiens) (P26367 whole entry, looked up): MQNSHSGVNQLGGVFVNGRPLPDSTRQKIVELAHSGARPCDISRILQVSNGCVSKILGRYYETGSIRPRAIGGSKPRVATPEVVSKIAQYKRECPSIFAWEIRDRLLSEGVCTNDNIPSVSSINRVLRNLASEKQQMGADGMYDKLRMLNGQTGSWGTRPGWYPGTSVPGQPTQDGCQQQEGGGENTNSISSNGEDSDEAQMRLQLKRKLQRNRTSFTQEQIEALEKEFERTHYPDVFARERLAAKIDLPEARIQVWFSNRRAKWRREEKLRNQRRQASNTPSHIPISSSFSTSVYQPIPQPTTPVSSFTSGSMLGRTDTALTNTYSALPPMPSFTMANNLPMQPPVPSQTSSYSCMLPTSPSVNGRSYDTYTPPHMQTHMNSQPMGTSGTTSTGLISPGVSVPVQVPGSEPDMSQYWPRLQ
# Sequence of Bile acid receptor (Homo sapiens) (Q96RI1 whole entry, looked up): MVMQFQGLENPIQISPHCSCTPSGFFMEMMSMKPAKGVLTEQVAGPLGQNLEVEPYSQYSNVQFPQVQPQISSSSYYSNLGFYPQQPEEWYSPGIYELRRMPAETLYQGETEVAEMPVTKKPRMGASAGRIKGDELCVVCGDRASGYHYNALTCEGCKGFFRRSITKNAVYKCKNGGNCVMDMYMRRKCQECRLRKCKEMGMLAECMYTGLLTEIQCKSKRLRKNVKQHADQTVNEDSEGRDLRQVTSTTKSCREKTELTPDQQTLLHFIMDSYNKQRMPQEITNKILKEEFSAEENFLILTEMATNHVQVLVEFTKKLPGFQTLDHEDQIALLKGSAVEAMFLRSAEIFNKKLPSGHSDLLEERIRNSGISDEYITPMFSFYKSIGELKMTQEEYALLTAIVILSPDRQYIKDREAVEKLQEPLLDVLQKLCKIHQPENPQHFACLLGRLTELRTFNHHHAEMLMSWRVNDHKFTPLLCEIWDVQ
# Sequence of Hepatocyte nuclear factor 6 (Homo sapiens) (Q9UBC0 whole entry, looked up, the tested form may be a part): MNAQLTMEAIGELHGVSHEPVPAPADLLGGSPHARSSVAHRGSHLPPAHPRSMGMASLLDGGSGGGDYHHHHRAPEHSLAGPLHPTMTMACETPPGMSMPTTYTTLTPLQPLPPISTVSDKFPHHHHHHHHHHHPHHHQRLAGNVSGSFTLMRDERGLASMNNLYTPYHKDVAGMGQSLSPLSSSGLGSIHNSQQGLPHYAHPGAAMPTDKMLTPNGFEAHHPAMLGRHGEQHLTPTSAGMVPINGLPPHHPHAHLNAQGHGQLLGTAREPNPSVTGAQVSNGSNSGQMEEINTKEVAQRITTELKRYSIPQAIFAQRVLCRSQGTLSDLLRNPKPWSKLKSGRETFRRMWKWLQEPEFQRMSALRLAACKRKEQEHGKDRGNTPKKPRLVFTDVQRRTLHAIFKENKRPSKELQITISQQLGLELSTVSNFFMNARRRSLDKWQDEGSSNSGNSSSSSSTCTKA
# Sequence of Heat shock factor protein 1 (Homo sapiens) (Q00613 whole entry, looked up): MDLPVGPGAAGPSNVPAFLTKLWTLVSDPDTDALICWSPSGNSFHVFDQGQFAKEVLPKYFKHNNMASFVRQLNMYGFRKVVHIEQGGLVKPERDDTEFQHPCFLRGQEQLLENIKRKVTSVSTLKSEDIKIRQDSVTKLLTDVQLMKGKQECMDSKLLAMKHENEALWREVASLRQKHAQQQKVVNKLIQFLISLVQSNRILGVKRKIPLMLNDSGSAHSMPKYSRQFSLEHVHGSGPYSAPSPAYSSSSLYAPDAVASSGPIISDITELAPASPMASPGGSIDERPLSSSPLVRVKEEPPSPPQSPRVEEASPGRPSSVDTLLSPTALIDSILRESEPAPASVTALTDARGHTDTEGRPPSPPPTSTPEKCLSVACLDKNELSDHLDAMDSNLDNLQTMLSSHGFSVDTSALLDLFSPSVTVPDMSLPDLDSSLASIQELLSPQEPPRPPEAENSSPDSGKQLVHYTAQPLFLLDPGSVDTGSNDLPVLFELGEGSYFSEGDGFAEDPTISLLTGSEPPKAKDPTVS
# Sequence of Signal transducer and activator of transcription 3 (Homo sapiens) (P40763 whole entry, looked up): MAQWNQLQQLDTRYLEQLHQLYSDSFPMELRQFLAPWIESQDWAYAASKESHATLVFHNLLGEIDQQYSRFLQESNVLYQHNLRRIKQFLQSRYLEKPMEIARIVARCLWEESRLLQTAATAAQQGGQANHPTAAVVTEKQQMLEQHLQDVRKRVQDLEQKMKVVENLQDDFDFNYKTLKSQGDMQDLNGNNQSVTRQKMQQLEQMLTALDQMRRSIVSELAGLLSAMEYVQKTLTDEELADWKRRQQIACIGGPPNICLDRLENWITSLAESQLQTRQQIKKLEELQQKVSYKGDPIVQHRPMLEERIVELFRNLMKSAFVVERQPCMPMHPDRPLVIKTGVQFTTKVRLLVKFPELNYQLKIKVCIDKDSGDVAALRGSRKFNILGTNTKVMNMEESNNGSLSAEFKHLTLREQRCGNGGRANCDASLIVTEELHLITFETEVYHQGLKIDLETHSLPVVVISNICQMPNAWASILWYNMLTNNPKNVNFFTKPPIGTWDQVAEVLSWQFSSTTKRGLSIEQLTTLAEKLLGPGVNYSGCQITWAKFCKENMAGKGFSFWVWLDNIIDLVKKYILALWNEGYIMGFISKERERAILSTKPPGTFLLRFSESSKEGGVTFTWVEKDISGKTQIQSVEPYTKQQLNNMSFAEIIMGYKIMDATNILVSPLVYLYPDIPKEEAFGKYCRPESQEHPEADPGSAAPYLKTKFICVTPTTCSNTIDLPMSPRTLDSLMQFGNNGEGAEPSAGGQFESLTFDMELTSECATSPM
smiles,measurement,setting,value
NC(=O)C(F)(F)C(F)(F)C(F)(F)F,outcome,[1],inactive
same,outcome,[2],inactive
same,outcome,[3],inactive
same,outcome,[4],inactive
same,outcome,[5],inactive
same,outcome,[6],inactive
same,outcome,[7],inactive
same,outcome,[8],inactive
same,outcome,[9],inactive
same,outcome,[10],inactive
same,outcome,[11],inactive
same,outcome,[12],inactive
same,outcome,[13],inactive
same,outcome,[14],inactive
same,outcome,[15],inactive
same,outcome,[16],inactive
same,outcome,[17],inactive
same,outcome,[18],inactive
C#CC(O)CCC (stereo not drawn),outcome,[1],inactive
same,outcome,[2],inactive
same,outcome,[3],inactive
same,outcome,[4],inactive
same,outcome,[5],inactive
same,outcome,[6],inactive
same,outcome,[7],inactive
same,outcome,[8],inactive
same,outcome,[9],inactive
same,outcome,[10],inactive
same,outcome,[12],inactive
same,outcome,[13],inactive
same,outcome,[14],inactive
same,outcome,[17],inactive
same,outcome,[18],inactive
Nc1c(Br)cc([N+](=O)[O-])cc1Br,outcome,[1],inactive
same,outcome,[2],inactive
same,outcome,[3],inactive
same,outcome,[4],inactive
same,outcome,[5],inactive
same,outcome,[6],inactive
same,outcome,[19],inactive
same,outcome,[7],inactive
same,outcome,[9],inactive
same,outcome,[20],inactive
same,outcome,[10],inactive
same,AC50,[11],26.7 µM (active)
same,outcome,[12],inactive
same,outcome,[13],inactive
same,outcome,[14],inactive
same,outcome,[15],inactive
same,outcome,[16],inactive
same,outcome,[17],inactive
same,outcome,[18],inactive
OC(O)C(F)(F)C(F)(F)F,outcome,[1],inactive
same,outcome,[2],inactive
same,outcome,[3],inactive
same,AC50,[4],108 µM (active)
same,outcome,[5],inactive
same,outcome,[6],inactive
same,outcome,[19],inactive
same,outcome,[7],inactive
same,outcome,[9],inactive
same,outcome,[20],inactive
same,outcome,[10],inactive
same,outcome,[11],inactive
same,outcome,[12],inactive
same,outcome,[13],inactive
same,outcome,[14],inactive
same,outcome,[16],inactive
same,outcome,[17],inactive
same,outcome,[18],inactive
CCOC(=O)CC(=O)C(F)(F)C(F)(F)F,outcome,[1],inactive
same,outcome,[2],inactive
same,outcome,[3],inactive
same,outcome,[4],inactive
same,outcome,[5],inactive
same,outcome,[6],inactive
same,outcome,[19],inactive
same,outcome,[7],inactive
same,outcome,[9],inactive
same,outcome,[10],inactive
same,AC50,[11],75.8 µM (active)
same,outcome,[12],inactive
same,outcome,[13],inactive
same,outcome,[14],inactive
same,outcome,[15],inactive
same,outcome,[17],inactive
same,outcome,[18],inactive
Cc1ccc([N+](=O)[O-])c(C)c1,outcome,[1],inactive
same,outcome,[2],inactive
same,outcome,[3],inactive
same,outcome,[4],inactive
same,outcome,[5],inactive
same,outcome,[6],inactive
same,outcome,[7],inactive
same,outcome,[8],inactive
same,outcome,[9],inactive
same,outcome,[20],inactive
same,outcome,[10],inactive
same,outcome,[11],inactive
same,outcome,[12],inactive
same,outcome,[13],inactive
same,outcome,[14],inactive
same,outcome,[15],inactive
same,outcome,[16],inactive
same,outcome,[17],inactive
same,outcome,[18],inactive
Oc1ccc2c(c1)CCC2,outcome,[1],inactive
same,outcome,[2],inactive
same,outcome,[3],inactive
same,outcome,[4],inactive
same,outcome,[5],inactive
same,outcome,[6],inactive
same,outcome,[19],inactive
same,outcome,[7],inactive
same,outcome,[9],inactive
same,outcome,[20],inactive
same,outcome,[10],inactive
same,outcome,[11],inactive
same,outcome,[12],inactive
same,outcome,[13],inactive
same,outcome,[14],inactive
same,outcome,[16],inactive
same,outcome,[17],inactive
same,outcome,[18],inactive
OCCCC(F)(F)C(F)(F)C(F)(F)C(F)(F)C(F)(F)C(F)(F)C(F)(F)C(F)(F)F,outcome,[1],inactive
same,outcome,[2],inactive
same,outcome,[3],inactive
same,AC50,[4],50 µM (active)
same,outcome,[5],inactive
same,outcome,[6],inactive
same,outcome,[19],inactive
same,outcome,[7],inactive
same,outcome,[9],inactive
same,outcome,[20],inactive
same,AC50,[10],29.9 µM (active)
same,outcome,[11],inactive
same,AC50,[12],20.9 µM (active)
same,outcome,[13],inactive
same,outcome,[14],inactive
same,outcome,[15],inactive
same,outcome,[16],inactive
same,outcome,[17],inactive
same,outcome,[18],inactive

# Reference: PubChem BioAssay (EPA / NIEHS)
